FBW7 activator: activators of human E3 ligase FBW7; AID 1259310; actives 0.13% (n = 650,000); AlphaScreen FBW7–phospho-cyclin E peptide binding, activator screen; normalized activity (activation), % at 26.1 µM; Q969H0; in the data active = normalized activity above about 1.9%;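 also: purified mutant Fbw7 with reduced substrate affinity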
Target sequence (Q969H0 whole entry, looked up): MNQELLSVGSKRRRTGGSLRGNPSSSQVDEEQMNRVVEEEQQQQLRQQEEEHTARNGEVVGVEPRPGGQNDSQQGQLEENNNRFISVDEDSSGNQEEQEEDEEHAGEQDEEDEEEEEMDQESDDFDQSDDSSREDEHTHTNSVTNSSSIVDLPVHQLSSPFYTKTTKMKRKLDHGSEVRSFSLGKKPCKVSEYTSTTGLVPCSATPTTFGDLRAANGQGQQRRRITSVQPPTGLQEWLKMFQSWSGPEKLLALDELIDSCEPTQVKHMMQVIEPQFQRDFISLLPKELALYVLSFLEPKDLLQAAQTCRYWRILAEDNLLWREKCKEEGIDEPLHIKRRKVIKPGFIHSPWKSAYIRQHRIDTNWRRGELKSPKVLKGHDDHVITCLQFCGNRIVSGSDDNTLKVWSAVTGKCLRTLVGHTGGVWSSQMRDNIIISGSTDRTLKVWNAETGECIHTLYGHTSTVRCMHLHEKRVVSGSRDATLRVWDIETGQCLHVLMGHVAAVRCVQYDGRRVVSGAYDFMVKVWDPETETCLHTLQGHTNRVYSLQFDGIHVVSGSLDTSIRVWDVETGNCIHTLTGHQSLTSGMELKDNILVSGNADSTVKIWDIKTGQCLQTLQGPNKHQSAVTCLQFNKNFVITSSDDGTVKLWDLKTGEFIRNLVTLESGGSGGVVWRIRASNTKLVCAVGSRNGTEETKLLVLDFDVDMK
MITF inh: human MITF inhibition, primary screen. O75030. AlphaScreen MITF homodimerization, bead proximity signal. inhibition, % at 2.6 µM. actives 0.91% (n = 650,000). AID 1259374; in the data active = inhibition above about 50%;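 also: 0% = vehicle wells with protein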
TEAD-YAP block: TEAD-YAP interaction inhibition. HEK-TIYL cells, TEAD-Gal4/YAP UAS-luciferase luminescence. actives 1.4% (n = 640,000). inhibition, % at 9.12 µM; in the data active = inhibition above about 32%;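 also: 0% = median of test compound wells and 100% = reference inhibitor wells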
GPR151 activ: activators of human GPR151; Q8TDV0; PathHunter beta-arrestin GPR151 cells, luminescence; activation, % at 11.2 µM; actives 1% (n = 650,000); in the data active = activation above about 4.9%;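 also: 0% = median of compound wells and 100% = cells with positive control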
MITF inh conf: human MITF inhibition, confirmation | shares compounds with MITF inh | AlphaScreen MITF homodimerization, biotin/His-MITF beads | inhibition, % at 2.6 µM | actives 16% (n = 4,700);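 active = inhibition above a cutoff derived from the DMSO control wells, cut at about 28% in these data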;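 also: 0% = MITF dimer wells with DMSO only; inhibitors lower the bead chemiluminescence by keeping MITF from dimerizing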
AlphaScreen DR: AlphaScreen optical interference, dose response counter-screen; IC50, µM; shares compounds with MITF inh; actives 6% (n = 480); AlphaScreen optical interference counterscreen, cell-free; AID 1259373; call rule not given here
AlphaScreen intf2: counter-screen: compounds optically interfering with AlphaScreen | shares compounds with MITF inh | LysRS AlphaScreen counterscreen, signal interference, triplicate | inhibition, % at 2.6 µM | actives 7.6% (n = 4,700);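 active = inhibition above a cutoff derived from the DMSO control wells, cut at about 30% in these data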
Numbers without * were called inactive; / = no result shown. In the library only some 3.4% were active in any assay of this set; here they are far more common.

SMILES	FBW7 activator	MITF inh	TEAD-YAP block	GPR151 activ	MITF inh conf	AlphaScreen intf2	others
O=P(OCCN1CCOCC1)(c1ccccc1)c1ccccc1	0	57*	-1	2	6	11
Oc1ccc(/C=N/NC(=S)NCCCN2CCOCC2)cc1	0	-5	0	2	/	/
CC(C)SC(=N)N	0	-2	/	1	/	/
Cc1ccc(-c2c(N3CCN(c4ccccc4F)CC3)c(=O)c2=O)cc1	0	-10	0	3	/	/
CCOC(=O)c1ccc(NC(=O)c2cccc(OCC)c2)cc1	0	-5	-18	-2	/	/
COc1ccc(OC)c(CN2CCN(Cc3ccccc3Cl)CC2)c1	0	77*	-2	-1	14	16
CCCOc1ccc(N)cc1N	-1	57*	6	1	110*	-9	AlphaScreen DR=>6.2
CCOC(=O)C1=CN(Cc2ccc(F)cc2)C=C(C(=O)OCC)C1c1cc(Br)ccc1OC	0	0	-8	-2	/	/
CCN(CC)C(=O)Cn1nc2n(C)c3ccccc3n2c1=O	0	5	3	-1	/	/
O=C(Nc1ccc(-c2cn[nH]n2)cc1)C1COc2ccc(Cl)cc2C1 (configuration not stated)	0	0	28	-2	/	/
Cc1ccc(C23CC4CC(CC(C4)C2)C3)cc1[N+](=O)[O-]	0	54*	-4	1	4	13
Cc1ccccc1OCC(O)CN1CCN(CC(O)COc2ccccc2C)C(C)C1 (configuration not stated)	0	55*	3	-1	-6	-5
O=C(CSc1nc(NC2CCCCC2)c2ccccc2n1)NC1CCCCC1	0	58*	8	3	3	6
COc1ccccc1-c1cc(C(=O)N/N=C/c2ccc(O)cc2)[nH]n1	0	-5	5	2	/	/
CCN(CC)CC(O)CN1CCN(S(=O)(=O)c2ccc(Cl)cc2)CC1 (configuration not stated)	0	61*	6	0	8	7
Cc1cnc(C)c(N2CCN(Cc3nc(-c4ccc5c(c4)OCO5)no3)CC2)n1	0	13	9	0	/	/
O=[N+]([O-])c1ccc(CN2CCCCCC2)s1	0	4	9	-1	/	/
COc1cc(OC)c(OC)cc1/C=N/NC(=O)CC1C(=O)NN=C1C (configuration not stated)	0	66*	13	0	1	-3
COc1ccc(CCNC(=O)c2cc(Nc3ccnn3C)nc3ccccc23)cc1	0	69*	-4	-2	0	-2
O=C(O)c1cc(N/N=C/c2ccc(N3CCOCC3)s2)ccc1Cl	0	76*	-16	-1	60*	21	AlphaScreen DR=>7.1
CCOc1ccc(C2Oc3c(cccc3OC)C=C2[N+](=O)[O-])cc1OC (configuration not stated)	1	12	14	-1	/	/
COc1ccc(C(=O)Nc2ccc(-c3csc(C)n3)cc2)c(OC)c1	0	-10	-31	-1	/	/
COc1cc(CN2CCN(C(=O)c3cc(OC)c(OC)c(OC)c3)CC2)cc(OC)c1	0	55*	4	-1	4	12
O=C(N/N=C/c1cc([N+](=O)[O-])ccc1O)N/N=C/c1cc([N+](=O)[O-])ccc1O	0	-1	0	1	/	/
Cc1nc2ccccc2c2oc(C(=O)NCCCN3CCCC3)cc12	0	-2	-4	1	/	/
SMILES	FBW7 activator	MITF inh	TEAD-YAP block	GPR151 activ	MITF inh conf	AlphaScreen intf2	others
COc1ccc(CN2CCN(C(=O)c3cccnc3)CC2)cc1	0	52*	-3	0	-3	-9
O=C(CCC1CCCC1)N1CCN(Cc2cccc(F)c2)CC1	0	63*	5	0	-10	-8
C=CCc1cc(OC)ccc1OCCN1CC(C)OC(C)C1 (configuration not stated)	0	64*	-1	0	20	36*
CC(C)OC(=O)C(C(=O)C(F)(F)F)c1cc(NS(=O)(=O)c2ccc(Cl)cc2)c2ccccc2c1O (configuration not stated)	0	-7	-4	-1	/	/
CCOc1ccc2nc(N3CCCC(C(=O)Nc4cccc(C(C)=O)c4)C3)sc2c1 (configuration not stated)	0	3	-13	0	/	/
CC1=NN(c2ccc(C(=O)O)c(N)c2)C(=O)C1	-1	68*	-9	2	54*	18	AlphaScreen DR=>6.5
CCc1ccc(CN2CCN(Cc3cccnc3)CC2)cc1	0	77*	-1	0	2	-1
